MARV entry inh – Marburg virus entry inhibition | Potency, µM (highest dose often 37.8 µM), without a hit: at the top dose activity change, negative = inhibition, usual class: inhibitors | AID 540276 | Marburg virus pseudotyped entry inhibition, cell reporter | 1.8% of 300,000 active; calls by dose curve; tested in HEK293 cells; also: potency is read from the fitted curve at half-maximal effect
Lassa entry inh – inhibitors of Lassa virus binding or cell entry | Lassa virus pseudotype entry inhibition, cell reporter | Potency, µM (series often up to 37.9 µM), for inactives: at the top dose activity change, negative = inhibition, actives largely listed as inhibitors | 1.2% of 300,000 active; calls by dose curve; tested in HEK293 cells; also: potency is read from the fitted curve at half-maximal effect; nearly all actives have a fitted effect of over 50% in size
HCMV antiviral – blocks human cytomegalovirus replication. HFF cells, HCMV-luciferase reporter, 72 h; hits give low values. activity change, negative = inhibition, % at 57.5 µM. 4.5% of 410,000 active. AID 1259415; in the data active = activity change below about -60%; inconclusive = no clear call, values can overlap the other calls; inactive = above about -39%
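Screen run at 2 compound doses on HFFs infected with reporter HCMV, MOI 1 PFU/cell. Luciferase activity from cell lysates at 72 h post infection gave inhibition relative to buffer-only and Salinomycin wells.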
VACV mCherry inh – inhibitors of vaccinia virus infection (mCherry reporter signal); Vaccinia virus mCherry reporter infection, fluorescence; Potency, µM (highest dose often 36.5 µM), inactives show at the top dose activity change, negative = inhibition, actives largely listed as inhibitors; 0.63% of 310,000 active; calls by dose curve; tested in A549 cells; also: potency is read from the fitted curve at half-maximal effect; nearly all actives have a fitted effect of over 35% in size
VACV Venus inh – vaccinia inhibition (Venus reporter); Potency, µM (series often up to 36.5 µM), without a hit: at the top dose activity change, negative = inhibition, hits mostly inhibitors; Vaccinia virus Venus reporter expression, fluorescence; 0.46% of 330,000 active; calls by dose curve; tested in A549 cells; also: potency is read from the fitted curve at half-maximal effect; nearly all actives have a fitted effect of over 30% in size
HCV inh – inhibitors of hepatitis C virus infection; Huh7.5.1 HCVcc-Cre infection, luciferase reporter, 44 h; Potency, µM (series often up to 41.8 µM), inactives show at the top dose activity change, negative = inhibition, usual class: inhibitors; 3.4% of 340,000 active; AID 651820; active = well fitted inhibition curve with a large enough effect; inconclusive = small, poorly fitted or top-dose-only effect, or another doubt; inactive = no such curve, though single readings can be large or run the other way; also: potency is read from the fitted curve at half-maximal effect
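Cells seeded at 1,000/well and cultured 4 h, then compounds added followed by HCVcc-Cre virus (~0.5 moi). After 44 h further culture, luciferase substrate was added, plates held 15 min at room temperature, and luminescence read for 15 sec.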
The depositor's hits bear a star; i = inactive; ? = inconclusive; nt = not tested or not shown; ! = not active in a repeat; [ ] = another dose, or the depositor's remark. Shown are actives, neighbours in structure and some others; about 7.8% of the full set was active somewhere. % is scaled to controls: 0 for no effect and ±100 for the full control effect.

SMILES	MARV entry inh	Lassa entry inh	HCMV antiviral	VACV mCherry inh	VACV Venus inh	HCV inh
COc1ccc(CNC(=O)CN2C(=O)COc3ccc(S(=O)(=O)Nc4ccccc4)cc32)cc1	nt	-7.3%[46.1 µM]	2.9	-2.3%	-1.9%	nt
COc1ccc(S(=O)(=O)N2CCSC2c2ccc(OC)c(OC)c2)cc1 (stereo not drawn)	2.1%	-28.5%	-62.4*	nt	nt	7.4%
Cc1c(CCOC(=O)C2C3CC4CC(C3)CC2C4)sc[n+]1CC(=O)c1ccc(Br)cc1 (stereo not drawn)	?	-22.6%	-102.8*!	nt	?	?
Cc1nn2c(NCCOCCO)c3c(nc2c1-c1ccccc1)CCCC3	?	3.7%	nt	nt	nt	11.2µM*
Cc1oc2cc3oc(=O)c(CCC(=O)NCCCn4ccnc4)c(C)c3cc2c1C	nt	nt	-17.3	?	-25.8%	?
Cc1cccc(NC(=S)N(C)Cc2cn(C)c3ccccc23)c1	-4.7%	?	-68.3*	-18.4%	-26.3%	-25.4%
Cc1noc2ncnc(N3CCCCC3)c12	nt	nt	2.4	nt	nt	-4.5%
CS(=O)(=O)c1ccc2nc(NC(=O)CN3CCC(Cc4ccccc4)CC3)sc2c1	-2.5%[46.1 µM]	14.7%[46.1 µM]	-84.7*	-26.6%	-14.0%	11.4%
Cc1ccc(Nc2nc(N3CCOCC3)c3ccccc3n2)cc1	?	?	-32.0	-4.3%[1.46 µM]	?	?
CCOc1ccc(/C=C2\CCC(C3CCCC3)C2=O)cc1OC (stereo not drawn)	nt	nt	6.2	nt	nt	0.0%
CCOc1cc(NC(=S)Nc2ccccc2)c(OCC)cc1NC(=O)c1ccc(OC)cc1	?	?	-66.5*	nt	nt	?
Cc1ccc(C(C)C)c(OCCNC(=S)Nc2cccc3ccccc23)c1	?	15.8%	-24.8	nt	nt	31.6µM*
C/C(=N/NC(=O)c1ccoc1C)c1cccc(NC(=O)C(F)(F)F)c1	?	?	13.0	i	-11.2%	-6.0%
COCCNC(=O)Cn1c(=O)n(CCCCCC(=O)NCc2ccccc2Cl)c(=O)c2sccc21	-12.8%[46.1 µM]	19.5%[46.1 µM]	?	-19.9%	-22.6%	nt
O=C(c1cccc([N+](=O)[O-])c1)N1CCN(c2ccc(Nc3ccccc3)nn2)CC1	nt	-15.0%[46.1 µM]	13.6	-13.0%	-10.0%	nt
CCOc1cc(C2c3c(-c4ccccc4O)n[nH]c3C(=O)N2Cc2cccnc2)ccc1O (stereo not drawn)	24.4%[46.1 µM]	-23.1%[46.1 µM]	7.9	-8.0%	-7.2%	nt
CC1CCN(c2nc3ccc(C(=O)N4CCN(Cc5ccccc5)CC4)cc3s2)CC1	-2.5%	nt	?	?	?	11.2µM*
Cc1ccccc1C(=O)N1CCc2c(cnc(C)c2CNC(=O)c2ccc3c(c2)OCO3)C1	nt	nt	nt	1.4%	0.5%	nt
CCNC(=O)C(=O)Nc1ccc2c(c1)N(S(=O)(=O)c1cccs1)CCC2	?	?	-5.4	-11.1%	?	4.5%
O=C(CN1CCC(n2nnc3cc(F)ccc32)CC1)Nc1ccccc1N1CCOCC1	13µM*!	-3.2%	?	-23.8%	-13.8%	-8.7%
O=C(NCc1cccnc1)C1CCN(Cc2cc3ccccc3n2Cc2cccc(Cl)c2)CC1	nt	-20.6%[46.1 µM]	-1.8	-21.5%	-18.2%	nt
COc1ccc(CNc2ncnc3c2[nH]c2ccccc23)cc1	?	?	-71.8*	-4.1%[7.34 µM]	-20.9%[7.34 µM]	5.01µM*
c1ccc(-c2cn(-c3ccccc3)c3ncnc(N4CCCCC4)c23)cc1	?	?	11.8	i	-0.3%	?
C[C@@H]1CN([C@@H](C)CO)S(=O)(=O)c2ccc(Br)cc2O[C@@H]1CN(C)Cc1ccc2c(c1)OCO2	nt	nt	-35.6	nt	nt	nt
Cc1cccc(NS(=O)(=O)c2ccc(C(=O)NCC3(N4CCCCC4)CCCCC3)cc2)c1C	11.2µM*	?	-34.5	-9.5%	-28.3%	?
SMILES	MARV entry inh	Lassa entry inh	HCMV antiviral	VACV mCherry inh	VACV Venus inh	HCV inh
CCS(=O)(=O)c1ncc(Cl)c(C(=O)Nc2ccc(C)cc2)n1	7.94µM*	?	-100.5*	?	?	?
O=C(NCc1nnc2n1CCN(Cc1cc3c(cc1Cl)OCO3)CC2)C1CCOC1 (stereo not drawn)	nt	nt	nt	-14.4%	-9.0%	nt
COc1c(CC=C(C)C)c(O)cc2oc(=O)c3c4ccc(O)cc4oc3c12	nt	nt	nt	-6.2%	0.4%	3.98µM*
Clc1ccc(Cn2cc(/C=N/n3cnnc3)c3ccccc32)cc1	-23.8%	?	6.6	nt	?	10µM*
S=C(NCc1ccccc1)Nc1ccncc1	13.5%[46.1 µM]	?	?	-21.2%	-17.5%	1.78µM*
c1ccc(CCCN2CCN(CCOC(c3ccccc3)c3ccccc3)CC2)cc1	14.1µM*	16.4µM*	-65.8*	?	?	7.94µM*
O=Cc1cn(Cc2ccc([N+](=O)[O-])cc2)c2ccccc12	?	10.3µM*	37.9	-10.8%	-27.2%	8.7%
O=C(C1CCC(Cn2c(=O)c3sccc3n(Cc3ccccc3F)c2=O)CC1)N1CCOCC1 (stereo not drawn)	nt	0.6%[46.1 µM]	-37.1	-13.8%	-17.3%	nt
COc1cccc(N2CCN(C(=O)c3oc4ccccc4c3NC(=O)CCc3cc(OC)no3)CC2)c1	-20.2%[46.1 µM]	-28.7%[46.1 µM]	-61.5*	?	-17.9%	-19.4%
COC(=O)c1c(C)[nH]c(C(=O)/C=C/c2ccc(C)cc2)c1C	nt	nt	-90.4*	nt	nt	-25.3%
Cc1ccc(NS(=O)(=O)c2ccc3c(c2)NC(=O)CCS3)cc1F	4.0%[46.1 µM]	23.3%[46.1 µM]	-34.7	?	-19.2%	-9.9%
CC(C)(C)CC(C)(C)NCC(O)COc1ccc2c(c1)CCC2 (stereo not drawn)	7.08µM*	?	-36.6	?	?	?
CCCCOc1cccc(C(=O)Nc2sc3c(c2C(=O)OCC)CCCC3)c1	nt	-6.4%[46.1 µM]	13.3	-6.1%	4.1%	nt
O=C(N/N=C/c1cccnc1)C1CC1(c1ccccc1)c1ccccc1 (stereo not drawn)	?	-4.9%	-67.1*	i	-11.5%	?
C=CC1=C2C=C(C3CC3)N(CCCCO)C=C2C(=O)C(C)(OC(=O)c2ccco2)C1=O (stereo not drawn)	-6.8%[14.2 µM]	nt	nt	nt	nt	nt
Cc1cc(O)c(CN2CCN(c3ccccc3)CC2)c2oc(=O)cc(C)c12	14.1%[46.1 µM]	14.2%[46.1 µM]	-1.4	-10.4%	-12.0%	nt
Cc1ccc(C)c(N2CCN(C(=O)CCn3c(=O)[nH]c4ccccc4c3=O)CC2)c1	nt	-11.9%[46.1 µM]	-18.1	-26.9%	-20.1%	nt
CN(C)c1ccc(-[n+]2c(-c3ccccc3)cc(-c3ccccc3)cc2-c2ccccc2)cc1	?	?	-98.9*	-19.9%	?	7.08µM*
CCCc1cc(=O)[nH]c(SCC(=O)Nc2sc(C(N)=O)c(C)c2C(=O)OCCOC)n1	nt	nt	-62.5*	nt	nt	?
